# Reference: paper PMC7862700, “An all-to-all approach to the identification of sequence-specific readers for epigenetic DNA modifications on cytosine”
# How the values were obtained:
# Test in all cases: DAPPL (digital affinity profiling via proximity ligation, sequencing); 10 mM Tris-HCl pH 7.5, 50 mM NaCl, 1 mM DTT, 4% glycerol, room temperature, 30 min; GST-TFs on glutathione beads, 16-mer random dsDNA library, 0.1% formaldehyde crosslink after washing; high values mean tight binding
# Settings in all cases: protein: recombinant; tags: N-terminal GST; dsDNA, one strand shown
# FEV = biological target: T1, FEV (Homo sapiens, UniProt Q99581 1-238)
# T1 sequence: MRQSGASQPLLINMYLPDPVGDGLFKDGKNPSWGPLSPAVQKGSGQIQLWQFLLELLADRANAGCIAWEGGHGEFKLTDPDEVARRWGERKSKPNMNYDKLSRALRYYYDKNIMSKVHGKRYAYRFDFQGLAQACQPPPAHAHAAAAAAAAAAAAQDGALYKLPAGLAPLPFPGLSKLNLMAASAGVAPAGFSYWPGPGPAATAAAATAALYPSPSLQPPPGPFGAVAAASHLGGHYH
# Method in brief: (§1)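 Sequencing on an Illumina NextSeq500 followed washing, crosslinking with 0.1% formaldehyde, proximity ligation (BsaI/T4 ligase, 1 h, 37 °C) and PCR amplification of pools that had been incubated for 30 min at room temperature with 200 nmole of a random double-stranded 16-mer DNA library in Tris/NaCl/DTT/glycerol buffer. Each pool held DNA-barcoded human transcription factors, expressed in yeast as GST fusions and captured on glutathione beads, plus a tag-only sample. Binding signal is a hexamer's read frequency for a factor divided by its frequency in the tag-only sample.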
# ETV5 = ETV5 (Homo sapiens, UniProt P41161 1-510)
# Method in brief: as §1
# SPIC = biological target: T2, SPIC (Homo sapiens, UniProt Q8N5J4 1-248)
# T2 sequence: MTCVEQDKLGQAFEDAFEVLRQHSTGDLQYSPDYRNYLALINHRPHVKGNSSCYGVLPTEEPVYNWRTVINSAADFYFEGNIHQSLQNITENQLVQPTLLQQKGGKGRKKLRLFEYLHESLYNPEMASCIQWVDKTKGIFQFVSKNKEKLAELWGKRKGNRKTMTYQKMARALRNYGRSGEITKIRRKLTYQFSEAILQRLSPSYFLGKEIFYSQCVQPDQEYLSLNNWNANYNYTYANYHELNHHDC
# Method in brief: as §1
# ELF4 = ELF4 (Homo sapiens, UniProt Q99607 1-663)
# Method in brief: as §1
# ELK4 = biological target: T3, ELK4 (Homo sapiens, UniProt P28324-2 1-405)
# T3 sequence: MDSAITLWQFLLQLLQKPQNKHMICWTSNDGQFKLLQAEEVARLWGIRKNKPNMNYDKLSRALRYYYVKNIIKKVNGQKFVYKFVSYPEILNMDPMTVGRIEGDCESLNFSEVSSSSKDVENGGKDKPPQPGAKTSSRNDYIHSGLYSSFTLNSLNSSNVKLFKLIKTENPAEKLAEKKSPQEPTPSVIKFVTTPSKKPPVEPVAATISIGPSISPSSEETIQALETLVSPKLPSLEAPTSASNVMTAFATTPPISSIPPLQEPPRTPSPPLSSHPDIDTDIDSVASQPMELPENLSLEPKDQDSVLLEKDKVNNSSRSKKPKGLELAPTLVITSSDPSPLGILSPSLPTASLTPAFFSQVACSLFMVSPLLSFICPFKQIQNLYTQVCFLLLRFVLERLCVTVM
# Method in brief: as §1
# ETV2 = biological target: T4, ETV2 (Homo sapiens, UniProt O00321 1-342)
# T4 sequence: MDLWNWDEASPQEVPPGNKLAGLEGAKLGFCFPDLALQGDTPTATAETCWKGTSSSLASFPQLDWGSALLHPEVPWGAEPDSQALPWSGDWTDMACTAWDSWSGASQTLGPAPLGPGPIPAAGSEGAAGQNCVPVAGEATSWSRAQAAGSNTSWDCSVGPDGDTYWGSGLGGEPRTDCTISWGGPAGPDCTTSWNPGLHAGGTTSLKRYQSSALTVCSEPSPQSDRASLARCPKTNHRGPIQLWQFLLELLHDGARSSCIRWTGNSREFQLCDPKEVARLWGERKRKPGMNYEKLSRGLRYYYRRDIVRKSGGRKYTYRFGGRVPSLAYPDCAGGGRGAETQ
# Method in brief: as §1
# ELF3 = biological target: T5, ELF3 (Homo sapiens, UniProt P78545 1-371)
# T5 sequence: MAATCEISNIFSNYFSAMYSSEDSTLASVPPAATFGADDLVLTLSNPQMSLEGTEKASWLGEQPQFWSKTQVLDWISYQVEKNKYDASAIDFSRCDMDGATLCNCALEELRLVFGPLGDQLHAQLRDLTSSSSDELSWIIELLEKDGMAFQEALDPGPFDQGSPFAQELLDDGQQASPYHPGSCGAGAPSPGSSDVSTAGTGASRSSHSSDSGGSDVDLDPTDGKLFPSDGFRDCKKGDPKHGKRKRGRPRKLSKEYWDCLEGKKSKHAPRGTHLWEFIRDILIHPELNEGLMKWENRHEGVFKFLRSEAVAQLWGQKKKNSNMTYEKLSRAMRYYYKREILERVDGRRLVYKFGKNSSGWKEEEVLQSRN
# Method in brief: as §1
# CRX = CRX (Homo sapiens, UniProt O43186 1-299)
# Method in brief: as §1
# ETV1 = ETV1 (Homo sapiens, UniProt P50549 1-477)
# Method in brief: as §1
# ERF = biological target: T6, ERF (Homo sapiens, UniProt P50548 1-548)
# T6 sequence: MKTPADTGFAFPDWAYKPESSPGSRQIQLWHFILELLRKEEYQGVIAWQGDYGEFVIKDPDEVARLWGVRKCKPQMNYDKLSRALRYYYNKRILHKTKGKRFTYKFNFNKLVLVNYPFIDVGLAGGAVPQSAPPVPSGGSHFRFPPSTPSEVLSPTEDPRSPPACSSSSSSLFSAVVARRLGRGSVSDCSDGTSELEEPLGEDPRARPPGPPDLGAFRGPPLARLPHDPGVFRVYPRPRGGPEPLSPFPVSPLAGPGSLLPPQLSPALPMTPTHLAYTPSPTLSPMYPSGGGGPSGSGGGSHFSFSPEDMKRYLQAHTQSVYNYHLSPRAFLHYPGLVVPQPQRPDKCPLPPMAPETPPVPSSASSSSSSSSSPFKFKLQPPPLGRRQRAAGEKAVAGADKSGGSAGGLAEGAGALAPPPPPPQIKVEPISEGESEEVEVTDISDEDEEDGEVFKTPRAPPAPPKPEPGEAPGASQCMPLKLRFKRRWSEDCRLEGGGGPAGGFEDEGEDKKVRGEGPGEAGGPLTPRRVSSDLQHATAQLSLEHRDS
# Method in brief: as §1
# ETV3L = biological target: T7, ETV3L (Homo sapiens, UniProt Q6ZN32 1-361)
# T7 sequence: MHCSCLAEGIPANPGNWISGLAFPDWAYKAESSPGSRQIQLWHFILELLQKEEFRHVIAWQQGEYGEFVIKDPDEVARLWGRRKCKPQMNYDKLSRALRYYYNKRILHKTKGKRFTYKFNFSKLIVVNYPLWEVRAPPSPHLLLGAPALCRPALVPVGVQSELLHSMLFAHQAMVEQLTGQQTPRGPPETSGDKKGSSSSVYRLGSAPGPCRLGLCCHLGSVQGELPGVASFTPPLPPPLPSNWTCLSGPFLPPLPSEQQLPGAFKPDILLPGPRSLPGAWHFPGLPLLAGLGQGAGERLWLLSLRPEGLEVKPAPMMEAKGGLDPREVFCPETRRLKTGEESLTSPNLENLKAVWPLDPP
# Method in brief: as §1
# ETS2 = biological target: T8, ETS2 (Homo sapiens, UniProt P15036 1-469)
# T8 sequence: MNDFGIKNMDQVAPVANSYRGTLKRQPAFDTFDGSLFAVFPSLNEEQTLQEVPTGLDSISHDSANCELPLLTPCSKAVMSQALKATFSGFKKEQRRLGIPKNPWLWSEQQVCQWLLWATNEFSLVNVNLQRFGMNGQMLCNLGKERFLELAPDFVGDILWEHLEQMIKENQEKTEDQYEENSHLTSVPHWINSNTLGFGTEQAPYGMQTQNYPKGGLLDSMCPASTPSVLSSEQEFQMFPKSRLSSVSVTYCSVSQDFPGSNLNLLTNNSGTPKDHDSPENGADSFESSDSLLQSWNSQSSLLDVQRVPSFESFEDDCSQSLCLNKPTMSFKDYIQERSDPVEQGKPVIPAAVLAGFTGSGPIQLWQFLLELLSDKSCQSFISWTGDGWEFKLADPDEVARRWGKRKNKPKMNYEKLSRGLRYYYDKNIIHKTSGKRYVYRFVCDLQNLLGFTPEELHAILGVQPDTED
# Method in brief: as §1
# SPDEF = biological target: T9, SPDEF (Homo sapiens, UniProt O95238 1-335)
# T9 sequence: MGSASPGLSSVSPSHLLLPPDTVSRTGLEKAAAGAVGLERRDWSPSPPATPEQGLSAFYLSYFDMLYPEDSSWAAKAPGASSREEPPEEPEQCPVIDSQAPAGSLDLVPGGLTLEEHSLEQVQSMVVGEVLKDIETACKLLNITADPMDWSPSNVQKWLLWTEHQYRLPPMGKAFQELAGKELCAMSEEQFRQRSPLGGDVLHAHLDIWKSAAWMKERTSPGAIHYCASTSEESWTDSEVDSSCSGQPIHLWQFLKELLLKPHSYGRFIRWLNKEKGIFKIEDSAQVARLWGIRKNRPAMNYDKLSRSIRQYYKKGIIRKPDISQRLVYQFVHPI
# Method in brief: as §1
# ETV7 = biological target: T10, ETV7 (Homo sapiens, UniProt Q9Y603 1-341)
# T10 sequence: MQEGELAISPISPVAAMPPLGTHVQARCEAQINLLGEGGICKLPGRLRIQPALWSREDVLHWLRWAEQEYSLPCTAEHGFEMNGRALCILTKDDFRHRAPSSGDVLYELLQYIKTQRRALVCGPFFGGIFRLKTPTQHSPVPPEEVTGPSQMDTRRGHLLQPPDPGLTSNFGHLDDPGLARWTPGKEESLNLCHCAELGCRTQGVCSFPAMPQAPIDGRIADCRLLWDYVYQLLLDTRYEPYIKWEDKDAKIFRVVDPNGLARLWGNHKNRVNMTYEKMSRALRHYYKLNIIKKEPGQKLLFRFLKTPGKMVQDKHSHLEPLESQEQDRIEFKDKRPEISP
# Method in brief: as §1
# ELF5 = biological target: T11, ELF5 (Homo sapiens, UniProt Q9UKW6-2 1-255)
# T11 sequence: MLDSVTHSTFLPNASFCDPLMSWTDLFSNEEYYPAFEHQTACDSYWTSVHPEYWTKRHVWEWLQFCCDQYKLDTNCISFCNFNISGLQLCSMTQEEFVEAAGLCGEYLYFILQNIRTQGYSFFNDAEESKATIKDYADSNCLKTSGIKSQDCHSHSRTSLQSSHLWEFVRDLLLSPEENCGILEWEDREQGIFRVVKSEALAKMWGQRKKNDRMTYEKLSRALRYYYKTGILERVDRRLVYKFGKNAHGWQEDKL
# Method in brief: as §1
# ETV3 = biological target: T12, ETV3 (Homo sapiens, UniProt P41162-2 1-143)
# T12 sequence: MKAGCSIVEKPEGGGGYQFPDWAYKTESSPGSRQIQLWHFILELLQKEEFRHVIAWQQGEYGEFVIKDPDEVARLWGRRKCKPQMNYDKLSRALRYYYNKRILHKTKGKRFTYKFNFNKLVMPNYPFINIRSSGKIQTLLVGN
# Method in brief: as §1
# ETV6 = ETV6 (Homo sapiens, UniProt P41212 1-452)
# Method in brief: as §1
# Chain of ETV5 (P41161 whole entry): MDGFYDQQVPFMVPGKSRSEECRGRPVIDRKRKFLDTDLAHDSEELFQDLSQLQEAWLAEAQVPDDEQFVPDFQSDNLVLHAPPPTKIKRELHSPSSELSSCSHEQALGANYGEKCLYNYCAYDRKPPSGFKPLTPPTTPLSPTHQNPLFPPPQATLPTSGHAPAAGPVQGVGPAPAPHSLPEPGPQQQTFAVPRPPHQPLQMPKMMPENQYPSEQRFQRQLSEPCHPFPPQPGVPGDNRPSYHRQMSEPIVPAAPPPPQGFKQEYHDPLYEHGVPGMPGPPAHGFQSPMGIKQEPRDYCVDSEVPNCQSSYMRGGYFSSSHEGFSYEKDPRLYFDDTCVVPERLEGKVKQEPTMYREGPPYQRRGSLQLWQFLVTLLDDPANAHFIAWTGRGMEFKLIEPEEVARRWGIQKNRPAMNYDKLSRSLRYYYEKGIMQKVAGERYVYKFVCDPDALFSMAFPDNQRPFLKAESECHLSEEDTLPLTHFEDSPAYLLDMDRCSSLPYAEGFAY
# Chain of ELF4 (Q99607 whole entry): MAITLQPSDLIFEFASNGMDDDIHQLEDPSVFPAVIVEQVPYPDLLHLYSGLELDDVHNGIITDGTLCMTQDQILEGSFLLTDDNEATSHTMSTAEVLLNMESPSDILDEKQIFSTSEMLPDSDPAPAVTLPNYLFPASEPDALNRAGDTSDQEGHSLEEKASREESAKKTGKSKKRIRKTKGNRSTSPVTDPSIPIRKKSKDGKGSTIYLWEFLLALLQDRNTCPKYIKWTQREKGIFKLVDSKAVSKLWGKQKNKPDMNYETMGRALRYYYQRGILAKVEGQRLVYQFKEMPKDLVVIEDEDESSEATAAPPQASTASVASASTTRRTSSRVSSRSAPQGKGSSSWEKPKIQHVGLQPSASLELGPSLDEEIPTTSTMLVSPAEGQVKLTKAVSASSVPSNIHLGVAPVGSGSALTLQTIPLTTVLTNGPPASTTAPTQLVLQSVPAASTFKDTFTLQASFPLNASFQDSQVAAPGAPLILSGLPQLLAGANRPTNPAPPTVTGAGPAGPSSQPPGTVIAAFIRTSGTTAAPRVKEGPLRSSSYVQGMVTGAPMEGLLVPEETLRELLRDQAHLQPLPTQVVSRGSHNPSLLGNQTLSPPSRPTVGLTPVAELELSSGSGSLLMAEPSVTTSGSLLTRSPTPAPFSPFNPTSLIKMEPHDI
# Chain of ETV6 (P41212 whole entry): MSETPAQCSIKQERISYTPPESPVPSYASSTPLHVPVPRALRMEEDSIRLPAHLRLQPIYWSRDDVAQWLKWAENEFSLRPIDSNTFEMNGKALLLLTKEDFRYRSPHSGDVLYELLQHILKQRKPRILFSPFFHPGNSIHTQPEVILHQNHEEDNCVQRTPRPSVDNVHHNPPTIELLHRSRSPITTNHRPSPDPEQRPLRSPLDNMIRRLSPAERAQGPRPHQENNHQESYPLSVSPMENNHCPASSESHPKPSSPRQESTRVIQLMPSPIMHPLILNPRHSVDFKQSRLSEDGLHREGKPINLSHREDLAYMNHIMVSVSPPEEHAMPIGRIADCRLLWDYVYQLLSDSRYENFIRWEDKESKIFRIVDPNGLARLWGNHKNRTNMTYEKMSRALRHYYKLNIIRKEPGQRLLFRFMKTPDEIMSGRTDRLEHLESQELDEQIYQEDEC
# Chain of ETV1 (P50549 whole entry): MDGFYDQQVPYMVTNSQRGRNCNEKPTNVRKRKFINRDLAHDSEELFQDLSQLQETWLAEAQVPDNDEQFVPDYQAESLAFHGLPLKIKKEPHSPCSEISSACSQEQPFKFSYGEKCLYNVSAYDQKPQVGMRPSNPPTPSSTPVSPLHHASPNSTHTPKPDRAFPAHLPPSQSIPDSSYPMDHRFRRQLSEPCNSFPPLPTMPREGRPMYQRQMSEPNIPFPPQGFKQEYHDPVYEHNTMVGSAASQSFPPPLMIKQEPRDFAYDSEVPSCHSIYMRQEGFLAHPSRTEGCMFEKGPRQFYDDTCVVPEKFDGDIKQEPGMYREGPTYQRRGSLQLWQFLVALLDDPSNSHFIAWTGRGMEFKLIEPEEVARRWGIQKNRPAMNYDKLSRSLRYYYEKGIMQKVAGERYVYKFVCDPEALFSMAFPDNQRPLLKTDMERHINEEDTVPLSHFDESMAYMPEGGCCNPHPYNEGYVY
# Chain of CRX (O43186 whole entry): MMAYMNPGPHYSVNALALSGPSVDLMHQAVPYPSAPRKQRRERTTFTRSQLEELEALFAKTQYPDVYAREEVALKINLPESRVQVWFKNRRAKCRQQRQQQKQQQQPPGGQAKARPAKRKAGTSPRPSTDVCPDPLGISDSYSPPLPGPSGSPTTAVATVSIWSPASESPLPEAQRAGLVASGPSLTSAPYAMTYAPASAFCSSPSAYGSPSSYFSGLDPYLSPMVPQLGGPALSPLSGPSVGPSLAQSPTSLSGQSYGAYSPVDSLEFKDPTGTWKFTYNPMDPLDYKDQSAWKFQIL
Sequence,binding signal (FEV),binding signal (ETV5),binding signal (SPIC),binding signal (ELF4),binding signal (ELK4),binding signal (ETV2),binding signal (ELF3),binding signal (CRX),binding signal (ETV1),binding signal (ERF),binding signal (ETV3L),binding signal (ETS2),binding signal (SPDEF),binding signal (ETV7),binding signal (ELF5),binding signal (ETV3),binding signal (ETV6)
CCCCTG,"1.18 fold enrichment (6-mer frequency, TF over GST control)","1.22 fold enrichment (6-mer frequency, TF over GST control)","1.16 fold enrichment (6-mer frequency, TF over GST control)","1.21 fold enrichment (6-mer frequency, TF over GST control)","1.46 fold enrichment (6-mer frequency, TF over GST control)","1.03 fold enrichment (6-mer frequency, TF over GST control)","1.21 fold enrichment (6-mer frequency, TF over GST control)","1.07 fold enrichment (6-mer frequency, TF over GST control)","1.24 fold enrichment (6-mer frequency, TF over GST control)","1.39 fold enrichment (6-mer frequency, TF over GST control)","1.13 fold enrichment (6-mer frequency, TF over GST control)","1.21 fold enrichment (6-mer frequency, TF over GST control)","1.17 fold enrichment (6-mer frequency, TF over GST control)","1.13 fold enrichment (6-mer frequency, TF over GST control)","1.15 fold enrichment (6-mer frequency, TF over GST control)","1.07 fold enrichment (6-mer frequency, TF over GST control)","1.07 fold enrichment (6-mer frequency, TF over GST control)"
TACGGA,"1.26 fold enrichment (6-mer frequency, TF over GST control)","1.34 fold enrichment (6-mer frequency, TF over GST control)","1.21 fold enrichment (6-mer frequency, TF over GST control)","1.25 fold enrichment (6-mer frequency, TF over GST control)","1.15 fold enrichment (6-mer frequency, TF over GST control)","1.42 fold enrichment (6-mer frequency, TF over GST control)","1.42 fold enrichment (6-mer frequency, TF over GST control)","1 fold enrichment (6-mer frequency, TF over GST control)","1.39 fold enrichment (6-mer frequency, TF over GST control)","1.28 fold enrichment (6-mer frequency, TF over GST control)","1.34 fold enrichment (6-mer frequency, TF over GST control)","1.38 fold enrichment (6-mer frequency, TF over GST control)","1.47 fold enrichment (6-mer frequency, TF over GST control)","1.18 fold enrichment (6-mer frequency, TF over GST control)","1.51 fold enrichment (6-mer frequency, TF over GST control)","1.43 fold enrichment (6-mer frequency, TF over GST control)","1.39 fold enrichment (6-mer frequency, TF over GST control)"
